Measurements as given in PubChem BioAssay (NCI).
Compounds without any hit were thinned out: in the full panel of roughly 79,000, 15% have a hit. Unmarked numbers belong to inactive results. Active and inactive are the calls of the source. Rule as the data show it: active = growth inhibition above about 70%; inactive = the rest.

Assays:
[1] = NCI Yeast Anticancer Drug Screen. Data for the rad50 strain (AID 155);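 also: 0% = growth of vehicle-only cultures of the same strain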; details: S. cerevisiae rad50 strain growth inhibition; at 50.0 µM; stronger effect = higher value
Summary of the method: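 Cells are treated with compound, grown, and their growth is then scored against vehicle-only cultures of the same repair-deficient yeast strain.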

[2] = NCI Yeast Anticancer Drug Screen. Data for the mec2-1 strain (AID 157); details: S. cerevisiae mec2-1 strain, at 50.0 µM, stronger effect = higher value
Summary of the method: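 Readout is yeast growth inhibition, normalised to vehicle-treated controls, in the mec2-1 strain exposed to compound.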

[3] = NCI Yeast Anticancer Drug Screen. Data for the sgs1 mgt1 strain (AID 161);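 also: 0% = growth of cultures given vehicle only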; details: S. cerevisiae sgs1 mgt1 strain, at 50.0 µM, stronger effect = higher value
Summary of the method: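 Percent growth inhibition was derived by comparing compound-exposed mutant yeast with vehicle-exposed cultures. The strain carries alterations in DNA damage repair.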

[4] = NCI Yeast Anticancer Drug Screen. Data for the cln2 rad14 strain (AID 165);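 also: 0% = growth equal to vehicle treated cultures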; details: S. cerevisiae cln2 rad14 strain, at 50.0 µM, stronger effect = higher value
Summary of the method: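 Relative to vehicle controls, growth inhibition of compound-treated cln2 rad14 yeast was recorded.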

[5] = NCI Yeast Anticancer Drug Screen. Data for the bub3 strain (AID 167); details: S. cerevisiae bub3 mutant strain, at 50.0 µM, stronger effect = higher value
Summary of the method: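 Part of a panel of yeast mutants defective in DNA damage repair or cell cycle regulation. Each strain is grown with compound, and inhibition is calculated relative to solvent-treated cultures.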

[6] = NCI Yeast Anticancer Drug Screen. Data for the mlh1 rad18 strain (AID 175); details: S. cerevisiae mlh1 rad18 strain growth inhibition; at 50.0 µM; stronger effect = higher value
Summary of the method: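 Test agents were incubated with a yeast strain of defined genotype (DNA damage repair defect). Inhibition of growth was derived by comparison with vehicle-exposed cultures.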

| SMILES | growth inhibition [1] | growth inhibition [2] | growth inhibition [3] | growth inhibition [4] [%] | growth inhibition [5] | growth inhibition [6] |
| --- | --- | --- | --- | --- | --- | --- |
| CCC(=O)NC(C(=O)O)C(C)(C)S (configuration not stated) | -0.4% | -3.65% | 0.1% | 5.9 | 2.4% | -3.95% |
| Cc1cccc(C)c1C1=NCCN1 | 3.55% | -8.95% | -8.95% | -39.2 | -16.8% | 1.65% |
| CC(C)C(C(=O)O)C(=O)O | 3.55% | 10.5% | 4.75% | 1.25 | 3.9% | 19.1% |
| CC1CC2C3(C1)CC(C(=O)OC3=O)C2(C)C (configuration not stated) | -3.4% | -11.4% | -7.35% | -37.4 | -2.1% | 23.4% |
| CC(=O)OCC(C)(C)COC(C)=O | 2.6% | 1.65% | -11.6% | -7.9 | -5.25% | -11.2% |
| CCOC(=O)Cc1ccccn1 | 5.8% | -22.5% | -37.7% | -14.3 | -14.9% | -6% |
| N=c1nc2n(cc1F)C1OC(CO)C(O)C1O2 (configuration not stated) | -18.1% | 7.7% | 15.3% | -37.3 | -0.1% | -8% |
| CCOC(=O)c1nc(N(C)C)oc(=O)c1C | 25.1% | 33.1% | 28.1% | -0.7 | 18.6% | 13.6% |
| CN(C)S(=O)(=O)C(c1ccccc1)C(c1ccccc1)S(=O)(=O)N(C)C (configuration not stated) | 47% | -4.4% | 27.1% | 2 | -4.75% | 1.5% |
| Cc1[nH]c2ccc([N+](=O)[O-])cc2c1C | 19.1% | -5.15% | 32.1% | 26.4 | 25.4% | 38.4% |
| COc1ccc2cc(NC(=O)N/N=C\c3ccc([N+](=O)[O-])cc3)ccc2c1 | 27.1% | 7.35% | 19.2% | -8.3 | 12.9% | 27.4% |
| CC(=O)OC1/C=C(\C)C(OC(C)=O)C/C=C(/C)CCC2C(/C=C/C1=O)C2(C)C (configuration not stated) | 78.9% (active) | 74.4% (active) | 78.1% (active) | 64.1 | 71.2% (active) | 74% (active) |
| Cc1ccc2c(c1)C(C)CC2(C)C (configuration not stated) | 1.8% | -6.55% | -4.6% | 3.65 | 8.95% | 2.15% |
| Cc1ccc(S(=O)(=O)N2CCOCC2)cc1 | -2.9% | -20.1% | -13.3% | 15.5 | -0.7% | -30.4% |
| CN(Cc1ccccc1)c1ccc(C(=O)O)cc1 | -2.65% | 2.3% | -5.55% | -19 | -23.6% | 7% |
| CCOC(=O)/C=C/SCCCC(=O)O | 1.5% | -1.5% | 0.25% | -22.8 | -4.55% | 42.2% |
| CC12CC(=O)Nc3ccccc3N1C(c1ccccc1)=NO2 (configuration not stated) | -11.5% | -29.4% | -6.6% | 3 | -14.8% | -7.4% |
| COc1cc(CC2C(=O)OCC2C2(c3ccc4c(c3)OCO4)SCCCS2)cc(OC)c1OC (configuration not stated) | 10.4% | 8.3% | 0.15% | 27.5 | 3.2% | 26.8% |
| N#CNc1ccccc1 | 0.05% | 6.15% | -12.2% | -8.8 | 5.15% | 3.45% |
| C#CCOC(=O)C(N)CC(N)=O (configuration not stated) | -13.8% | -21.9% | -40.6% | -11.8 | -26.6% | -17.2% |
| Cc1cc(NC(=O)C(=O)Cc2cnc3ccccc3n2)c(S(=O)(=O)O)cc1Cl | 1.45% | 12.8% | -2.7% | -23 | -11.2% | -7.8% |

| SMILES | growth inhibition [1] | growth inhibition [2] | growth inhibition [3] | growth inhibition [4] [%] | growth inhibition [5] | growth inhibition [6] |
| --- | --- | --- | --- | --- | --- | --- |
| O=C1CCC2CCC(=O)N12 | 1.25% | -2.2% | -10.3% | 2.1 | -11.2% | 5.65% |
| O=C1CNC(=O)N1Nc1ccccc1 | -9.35% | -2.55% | -2.35% | -26.6 | 4% | -5.3% |
| O=C(c1cccc(C(=O)N(c2ccccc2)c2ccccc2)n1)N(c1ccccc1)c1ccccc1 | -47.5% | -11.2% | -32.1% | 15.6 | -11.8% | -1.8% |
| Cc1nc(N)nc(C)c1N=Nc1cccc(Cl)c1 | 2.05% | 11.6% | 9.35% | -32.8 | 21.6% | 3.85% |
| CCOC(=O)CNC(=O)C(Cc1cnc[nH]1)NC(=O)CNC(=O)OCc1ccccc1 (configuration not stated) | 1.15% | -2.15% | 9.75% | -23.9 | 1.1% | 9.2% |
| C1CC2(C34CCC(CC3)C4)CCC1C2 | -5.15% | 1.45% | 14.2% | 7.55 | 7.1% | -2.6% |
| CC(C)(C)C(=O)O[C@H]1C=C[C@@H](O)[C@@H]2[C@H]1[C@@H]1C=C[C@H]2C1 | 28.1% | 41.6% | 66.8% | 11.6 | 55.9% | 53.5% |
| CCOC(=O)/C(C#N)=C/c1ccc([N+](=O)[O-])cc1 | 19.2% | -2.75% | 14.5% | -5.6 | 0.35% | 8.4% |
| CCCCCCCCCCCC(=O)OC(COC(N)=O)COc1ccc(Cl)cc1 (configuration not stated) | -34.2% | -59.5% | -18.9% | 0.3 | -10.2% | -46.4% |
| COc1ccc2c(c1)C(O)C(NCc1ccccc1)C2 (configuration not stated) | -13.6% | -7.75% | -0.45% | -9.9 | 8.5% | -8.55% |
| COc1ccccc1C(=O)N(C)c1ccc(Cl)c(C(=O)OC(C)C)c1 | 30.9% | 24.7% | 46.4% | 37.7 | 44.5% | 6.85% |
| N#C/C(=C\c1cc(Br)c(O)c(Br)c1)c1ccccn1 | 50.5% | 50.1% | 24.4% | 2.55 | -3.35% | 52.6% |
| NC(=O)n1ncc(Cl)c(Cl)c1=O | -7.25% | -1.5% | 2.1% | 4.3 | -1.8% | 7.35% |
| CCN(CC)C1=NS(=O)(=O)c2ccccc21 | 1.2% | -3.65% | 9.45% | -11.4 | 2.3% | 0.5% |
| CN(N)C(=O)Nc1ccc([N+](=O)[O-])cc1 | 16.4% | 5.65% | -2.7% | 7.45 | 12% | -1.75% |
| COc1ccc(-c2c(-c3ccccc3)oc(/N=C/c3ccccc3)c2-c2ccccc2)cc1 | 8.35% | -0.75% | 4.9% | -2.8 | 2.25% | 13.8% |
| NC(CCCNc1nc(O)c(-c2ccccc2)c(=O)[nH]1)C(=O)O (configuration not stated) | -12.9% | -24.4% | -10.7% | -44 | -10.3% | -3.55% |
| O=C(Cc1ccccc1)Nc1ccc([N+](=O)[O-])cc1Cl | 4.95% | 16.1% | 23.4% | 2.1 | 6.5% | 38.1% |
| S=C(Nc1ccc(I)cc1)SCc1ccc2c(c1)OCO2 | 32.5% | 14.4% | 25.5% | 32.2 | -3.65% | 23.8% |
| N#CCC(=O)c1ccccc1C(=O)O | -4.45% | -38.8% | 4.7% | 4.65 | -6.2% | 17.6% |
| O=C1CN(c2cccc(Cl)c2)C(=O)CN1CCN1CC(=O)N(c2cccc(Cl)c2)CC1=O | -35.2% | -11.7% | -19.6% | -7.8 | -37.5% | -32.2% |
